Screens deposited in PubChem BioAssay by National Center for Advancing Translational Sciences (NCATS).
Sampled rows, rich in hits. Any-hit rate of the full collection: about 11%.
ALDH1A1 block – inhibitors of human aldehyde dehydrogenase 1A1 | Purified ALDH1A1, NADH fluorescence, propionaldehyde substrate | P00352 | AID 1030 | 7.3% of 220,000 active | Potency, µM (series often up to 75.3 µM), usual class: inhibitors
IMPase cell inh – membrane-permeable compound that blocks inositol monophosphatase. inhibition (IP1 accumulation), % at 46.1 µM. CHO-M1 cells, IP1 accumulation, HTRF TR-FRET ratio. 120,000 tested, under 10 active. P97697; active = well fitted curve in the direction sought with a large enough effect in the signal ratio, not every such curve was filed as active; inconclusive = small, poorly fitted or top-dose-only effect, or a change in a side signal; inactive = no such curve, though single readings can be large or run the other way; the % refers to the signal ratio;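 note: cells stimulated with carbachol in lithium chloride buffer; higher means more IMPase inhibition seen as more IP1 and lower FRET ratio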
Target sequence (P97697 whole entry, looked up): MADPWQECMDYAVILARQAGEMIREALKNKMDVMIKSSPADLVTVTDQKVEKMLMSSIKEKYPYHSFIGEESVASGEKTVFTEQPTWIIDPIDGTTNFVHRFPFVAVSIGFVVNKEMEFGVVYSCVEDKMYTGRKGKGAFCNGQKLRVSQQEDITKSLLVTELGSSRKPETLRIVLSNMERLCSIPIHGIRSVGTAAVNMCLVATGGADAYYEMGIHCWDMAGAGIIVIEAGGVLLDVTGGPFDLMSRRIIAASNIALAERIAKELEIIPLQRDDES
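CHO-M1 cells (CHO stably expressing M1 receptor), compound up to 46 uM final, stimulated with carbachol (50 uM as added) in buffer with 50mM LiCl, pH 7.4, 30 min at 37C. Cytosolic IP1 read by TR-FRET; AC50 from Hill fits.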
HPGD inh – inhibitors of human 15-hydroxyprostaglandin dehydrogenase (HPGD). P15428. purified HPGD, NADH fluorescence kinetic, PGE2 substrate. Potency, µM, actives largely listed as inhibitors. 4.3% of 150,000 active. AID 894
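20 nM HPGD preincubated 15 min at room temperature with compound in 50 mM Tris-HCl pH 8, 0.01% Tween 20. Started with 1 mM NAD+ and 30 uM prostaglandin E2; NADH fluorescence (360/450 nm) read 5 times over 30-s intervals, last minus first.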
PNC assembly inh – inhibitors of perinucleolar compartment assembly; 3.1% of 140,000 active; AID 2417; PC3M PTB-GFP, PNC prevalence imaging, 16 h; stronger effect = lower value; activity change (PNC), negative = inhibition, % at 10 µM;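 active = readout at or below -70, meaning at least 70% loss of cells showing the perinucleolar compartment, a nuclear body marking cancer cells; inconclusive = readout between -30 and a set limit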
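Compounds are pinned in duplicate onto adhered PC3M cells stably expressing GFP-tagged PTB and incubated 16 h at 37 C. Cells are then fixed, nuclei stained with Hoechst, and PNC-positive cells counted.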
IMPase Li cell – cell-permeable IMPase inhibitors with lithium potentiation | CHO-M1 cells, IP1 TR-FRET (IP-One), carbachol + lithium | Potency, µM (titrated, usually from 59.4 µM), actives largely listed as inhibitors | 0.35% of 210,000 active | AID 1457; active = well fitted inhibition curve with a large enough effect; inconclusive = small, poorly fitted or top-dose-only effect; inactive = no such curve, though single readings can be large or run the other way;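 note: IP1 builds up when IMPase is blocked and the TR-FRET signal falls; nearly all actives have a fitted effect of over 50% in size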
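CHO-M1, 2000 cells/well, 16–30 h culture; cpd + low Li+, 30 min 37C; lysis with d2-IP1/Eu-anti-IP1 Ab, 10 min RT; TR-FRET 665/620 ratio and 620 channel; AC50 via Hill.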
Numbers stand for hits; . = inactive; ? = inconclusive; / = no result shown; [ ] = another dose, or the depositor's remark. Unless noted, calls come from the whole dose curve; as a rule, active = well fitted inhibition curve with a large enough effect (not every such curve was filed as active); inconclusive = small, poorly fitted or top-dose-only effect, or another doubt; inactive = no such curve, though single readings can be large or run the other way.

SMILES | ALDH1A1 block | IMPase cell inh | HPGD inh | PNC assembly inh | IMPase Li cell
COc1cc(/C=N/NS(=O)(=O)c2ccc(C(C)(C)C)cc2)cc([N+](=O)[O-])c1O | 7.94µM | / | / | / | .
CC(C)(C)SCCNC(=O)c1ccc(Cl)c([N+](=O)[O-])c1 | ? | / | 28µM | . | .
Clc1ccc(OCc2nn3c(-c4ccco4)nnc3s2)cc1 | 22µM | . | ? | ? | .
Cc1cc(C(F)F)n2ncc(C(=O)N3CCc4ccccc4C3)c2n1 | ? | . | 22µM | . | .
Nc1ccc2cc3ccccc3cc2c1 | 2µM | / | . | / | .
O=C(c1ccccc1)c1ccc2nc[nH]c2c1 | ? | .[1.84 µM] | 22µM | . | .
N#Cc1cc2c(nc1SCC(=O)Nc1sc3c(c1C#N)CCC3)CCCCCC2 | 16µM | . | . | ? | .
CCCCC(=O)NCCc1cc2ccc(OC)cc2[nH]c1=O | . | . | ? | -100 | .
CCCSc1nnc2n(N)c(=O)c3ccccc3n12 | . | . | . | ? | .
Cc1cc(NCCCO)n2nc(-c3cccs3)cc2n1 | ? | / | / | / | .
COc1ccc(NS(=O)(=O)c2cc(NC(=O)c3sccc3C)ccc2N2CCOCC2)cc1 | . | / | / | / | /
O=C(c1cc2cc([N+](=O)[O-])ccc2oc1=O)N1CCOCC1 | 13µM | / | / | / | .
CN(C(=O)c1ccc(OC2CCN(CCc3ccccc3)CC2)cc1)C1CCCCC1 | . | / | / | / | .
COC(=O)NC(NC(=S)Nc1ccccc1OC)C(Cl)(Cl)Cl (configuration not stated) | 3.16µM | . | / | . | /
Brc1ccc(OCc2nnnn2-c2ccccc2)cc1 | ? | / | / | / | .
COC(=O)N/N=C/c1sc(N2CCCCC2)nc1-c1cccs1 | 25µM | / | / | / | .
NNc1nc(-c2ccccc2)c2ccccc2n1 | . | / | / | / | .
O=C(CCc1ccccc1)NN1C(=O)C2C3C=CC(O3)C2C1=O (configuration not stated) | . | / | / | / | .
COc1cc(/C=C2\SC(=N)N(c3ccc4c(c3)OCO4)C2=O)cc(OC)c1O | . | / | 4µM | . | .
CCOc1ccc(NC(=O)c2ccc(N)cc2)cc1 | . | . | . | . | .
COc1ccc(CCNS(=O)(=O)c2ccc(C3CNC(=O)C3)cc2)cc1OC (configuration not stated) | . | . | . | -118.9 | .
O=C(O)c1ccc(Cl)c(N2C(=O)Nc3ccccc3N2O)c1 | ? | / | / | / | .
CCc1ccc(NC(=O)c2c(C(=O)Nc3ccccc3)sc3nc(C)cc(=O)n23)cc1 | 0.89µM | / | / | / | .
O=c1oc(-c2ccco2)nc2ccccc12 | ? | . | ? | . | .
Cc1ccc(/C=N/NC(=O)C(C)Oc2ccccc2[N+](=O)[O-])s1 (configuration not stated) | . | / | . | ? | .
SMILES | ALDH1A1 block | IMPase cell inh | HPGD inh | PNC assembly inh | IMPase Li cell
CN(Cc1ccccc1)c1ncc(C=O)s1 | 7.08µM | / | / | / | .
O=C(NCc1ccc(F)cc1)c1ccc(Br)o1 | . | / | / | / | .
COC(=O)CN(c1ccc(OC)cc1OC)S(=O)(=O)c1ccccc1[N+](=O)[O-] | 19µM | / | / | / | .
CC1(C)CC(=O)C2=C(C1)OC(N)=C(C#N)C2C1CC=CCC1 (configuration not stated) | 7.9µM | . | . | . | .
COc1ccc2[nH]cc(CCNc3ccnc(-c4ccccc4Cl)n3)c2c1 | 25µM | / | / | / | .
Cc1ccc(C(=O)Oc2oc(-c3ccccc3)nc2C=Nc2ccc(N(C)C)cc2)cc1 | ? | / | . | ? | .
O=C(COC(=O)C1CCCCC1)Nc1ccccc1OC(F)F | . | / | / | / | .
Cc1ccc(-n2c(N)c(C(=O)NCc3ccco3)sc2=S)cc1 | ? | . | ? | . | .
O=S(=O)(c1ccccc1F)N(Cc1ccco1)Cc1nnc(-c2ccccc2Br)o1 | 14µM | . | 25µM | . | .
Fc1cccc(Nc2nc(Cl)nc(Cl)n2)c1 | . | / | / | / | .
COc1ccc(CNC(=O)CSCc2c(F)cccc2Cl)cc1 | 2.2µM | / | / | / | .
Cc1nc([N+](=O)[O-])c(Sc2nc3ccc([N+](=O)[O-])cc3[nH]2)n1Cc1ccccc1 | 7.5µM | . | ? | ? | .
